Results from PubChem BioAssay (NCATS).
Records with an inconclusive call do not appear. A call without a number means that no potency is given here. Unmarked numbers belong to inactive results. Calls of active or inactive are those of the source. Calls come from the whole dose curve; as a rule, active = well fitted curve in the direction sought with a large enough effect; inconclusive = small, poorly fitted or top-dose-only effect, or another doubt; inactive = no such curve, though single readings can be large; an effect the other way counts as inactive or inconclusive.

Experiment: qHTS assay to identify small molecule inhibitors of chordoma cells - UCH-1 (AID 1259355); note: nearly all actives have a fitted effect of over 55% in size
Conditions: UCH-1 chordoma viability, CellTiter-Glo, 48 h, combination; series mostly up to 46.1 µM
Method in brief: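 Screening used approved and investigational drugs in 15-point titration against 800 seeded cells per well. A fixed combination of auranofin with camptothecin, doxorubicin, rubitecan and topotecan followed compound addition, and growth was scored by CellTiter-Glo after 48hr.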

Q: With `COc1ccc2c(c1)C13CCCC[C@@H]1C(C2)N(C)CC3` (stereo not given in full) as the compound, how does the outcome read?
A: inactive

Q: Which outcome does the source give for `CN1C(=O)CC(=O)N(c2ccccc2)c2cc(Cl)ccc21` here?
A: inactive

Q: With `Clc1ccc2c(c1)C(c1ccccc1)=NCc1nncn1-2` as the compound, how does the outcome read?
A: inactive

Q: With `CN1C(=O)C(O)N=C(c2ccccc2)c2cc(Cl)ccc21` (stereo not given) as the compound, how does the outcome read?
A: inactive

Q: Which outcome does the source give for `NC1=NC(=O)C(c2ccccc2)O1` (stereo not given) here?
A: inactive

Q: Which outcome does the source give for `O=C(O)CCCc1ccc(N(CCCl)CCCl)cc1` here?
A: inactive

Q: Which outcome does the source give for `O=C1Nc2ccc(Cl)cc2C(c2ccccc2Cl)=NC1O` (stereo not given) here?
A: inactive

Q: For `CCCC(C)(COC(N)=O)COC(N)=O`, which outcome is on record?
A: inactive

Q: For `Cc1nnc2n1-c1ccc(Cl)cc1C(c1ccccc1Cl)=NC2`, which outcome is on record?
A: inactive

Q: With `c1ccc2c(c1)sc1ccccc12` as the compound, how does the outcome read?
A: inactive

Experiment: qHTS assay to identify small molecule inhibitors of chordoma cells - UCH-2 (AID 1259356)
Conditions: UCH-2 chordoma viability, CellTiter-Glo ATP luminescence, 48 h; series mostly up to 46.1 µM

Q: Which outcome does the source give for `COC(=O)C(c1ccccc1)C1CCCCN1` (stereo not given) here?
A: inactive

Q: For `CCC1(CC)C(=O)C=CNC1=O`, which outcome is on record?
A: inactive

Q: For `CCCCCN(C)CCC(O)(P(=O)(O)O)P(=O)(O)O`, which outcome is on record?
A: inactive

Q: With `COC1CC(=C(c2cccs2)c2cccs2)C[N+](C)(C)C1` (stereo not given) as the compound, how does the outcome read?
A: inactive

Q: With `O=[N+]([O-])O[C@H]1CO[C@H]2[C@@H]1OC[C@H]2O[N+](=O)[O-]` as the compound, how does the outcome read?
A: inactive

Q: Which outcome does the source give for `CCCCCCC(=O)CCCCCC/C=C/C[C@@H](O)[C@H](O)[C@@](N)(CO)C(=O)O` here?
A: inactive

Q: For `CN1C[C@H](C(=O)N[C@]2(C)O[C@@]3(O)[C@@H]4CCCN4C(=O)[C@H](Cc4ccccc4)N3C2=O)C=C2c3cccc4[nH]cc(c34)C[C@H]21`, which outcome is on record?
A: inactive

Q: Which outcome does the source give for `[N-]=[N+]=CC(=O)OC[C@H](N)C(=O)O` here?
A: inactive

Q: With `C[C@]12CCC(=O)C=C1CC[C@@H]1[C@@H]2CC[C@]2(C)C(=O)CC[C@@H]12` as the compound, how does the outcome read?
A: inactive

Q: Which outcome does the source give for `O=C(Nc1ccc(Br)cc1)c1cc(Br)cc(Br)c1O` here?
A: inactive

Q: For `CC(=O)NC1CCSC1=O` (stereo not given), which outcome is on record?
A: inactive

Q: Which outcome does the source give for `CCOP(=S)(OCC)Oc1ccc2c(C)c(Cl)c(=O)oc2c1` here?
A: inactive

Q: Which outcome does the source give for `CC(C)C[C@H](CN)CC(=O)O` here?
A: inactive

Q: For `CN=C1CN(O)C(c2ccccc2)=c2cc(Cl)ccc2=N1`, which outcome is on record?
A: inactive

Q: Which outcome does the source give for `O=C(N/N=C/c1ccc([N+](=O)[O-])o1)c1cc([N+](=O)[O-])cc([N+](=O)[O-])c1O` here?
A: inactive

Q: Which outcome does the source give for `COP(=S)(OC)Oc1ccc(SC)c(C)c1` here?
A: inactive

Q: For `COC(=O)[C@@H](N)CCCN/C(N)=N/[N+](=O)[O-]`, which outcome is on record?
A: inactive

Q: For `O=C1CN=C(c2ccccc2)c2cc([N+](=O)[O-])ccc2N1`, which outcome is on record?
A: inactive

Q: For `Nc1nc(N)nc(NC2CC2)n1`, which outcome is on record?
A: inactive

Q: For `CN1CCC(O)(c2ccc(F)cc2)C(C(=O)c2ccc(F)cc2)C1` (stereo not given), which outcome is on record?
A: inactive

Q: For `O=C1Nc2ccc(Cl)cc2C(c2ccccc2)=NC1O` (stereo not given), which outcome is on record?
A: inactive

Q: With `CN1C(=O)NC(=O)C(C)(C2=CCCCC2)C1=O` (stereo not given) as the compound, how does the outcome read?
A: inactive

Q: With `CCCCC/C=C\C/C=C\C/C=C\C/C=C\CCCC(=O)NCC(=O)O` as the compound, how does the activity change, negative = inhibition read?
A: -22% [at 4.61 µM]

Q: With `COc1ccc2c(c1)C13CCCC[C@@H]1C(C2)N(C)CC3` (stereo not given in full) as the compound, how does the outcome read?
A: inactive

Q: For `CN1C(=O)CC(=O)N(c2ccccc2)c2cc(Cl)ccc21`, which outcome is on record?
A: inactive

Q: Which outcome does the source give for `Clc1ccc2c(c1)C(c1ccccc1)=NCc1nncn1-2` here?
A: inactive

Q: Which outcome does the source give for `CN1C(=O)C(O)N=C(c2ccccc2)c2cc(Cl)ccc21` (stereo not given) here?
A: inactive

Q: With `NC1=NC(=O)C(c2ccccc2)O1` (stereo not given) as the compound, how does the outcome read?
A: inactive

Q: For `O=C(O)CCCc1ccc(N(CCCl)CCCl)cc1`, which outcome is on record?
A: inactive

Q: With `Cc1nnc2n1-c1ccc(Cl)cc1C(c1ccccc1)=NC2` as the compound, how does the outcome read?
A: inactive

Q: For `O=C1Nc2ccc(Cl)cc2C(c2ccccc2Cl)=NC1O` (stereo not given), which outcome is on record?
A: inactive

Q: With `CCCC(C)(COC(N)=O)COC(N)=O` as the compound, how does the outcome read?
A: inactive

Q: With `Cc1nnc2n1-c1ccc(Cl)cc1C(c1ccccc1Cl)=NC2` as the compound, how does the outcome read?
A: inactive

Q: Which outcome does the source give for `c1ccc2c(c1)sc1ccccc12` here?
A: inactive

Experiment: P-glycoprotein substrates identified in KB-3-1 adenocarcinoma cell line, qHTS therapeutic library screen (AID 1346986); note: nearly all actives have a fitted effect of over 60% in size
Conditions: KB-3-1 parental cells viability, CellTiter-Glo, 72 h; at 44.5 µM (top of the series) unless noted
Method in brief: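 Viability by CellTiter-Glo after 72 h compound exposure at 37 degree C, 5% CO2. Cytotoxic call: curve class -1.1 to -2.4, maximum response >50%, AC50 < 10 uM, compared across KB-3-1 and P-gp-overexpressing KB-8-5-11.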

Q: For `CCCCCN(C)CCC(O)(P(=O)(O)O)P(=O)(O)O`, which outcome is on record?
A: inactive

Q: With `Nc1ccn(C[C@@H](CO)OCP(=O)(O)O)c(=O)n1` as the compound, how does the outcome read?
A: inactive [at 17.4 µM]

Q: For `O=C(O)CCCc1ccc(N(CCCl)CCCl)cc1`, which outcome is on record?
A: inactive

Experiment: P-glycoprotein substrates identified in KB-8-5-11 adenocarcinoma cell line, qHTS therapeutic library screen (AID 1346987); note: nearly all actives have a fitted effect of over 65% in size; note: potency is the fitted concentration of half-maximal effect
Conditions: KB-8-5-11 (P-gp overexpressing) viability, CellTiter-Glo, 72 h; series mostly up to 44.5 µM
Method in brief: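 Human cervical adenocarcinoma KB-8-5-11 cells, selected in colchicine to over-express P-gp and assayed without it, were exposed for 72 h to titrated compounds. An ATP-based luminescent viability signal gave AC50.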

Q: Which Potency does the source give for `COC(=O)C(c1ccccc1)C1CCCCN1` (stereo not given) here?
A: inactive

Q: For `CCC1(CC)C(=O)C=CNC1=O`, which Potency is on record?
A: inactive

Q: With `CCCCCN(C)CCC(O)(P(=O)(O)O)P(=O)(O)O` as the compound, how does the Potency read?
A: inactive

Q: For `COC1CC(=C(c2cccs2)c2cccs2)C[N+](C)(C)C1` (stereo not given), which Potency is on record?
A: inactive

Q: For `O=[N+]([O-])O[C@H]1CO[C@H]2[C@@H]1OC[C@H]2O[N+](=O)[O-]`, which Potency is on record?
A: inactive

Q: Which Potency does the source give for `CCCCCCC(=O)CCCCCC/C=C/C[C@@H](O)[C@H](O)[C@@](N)(CO)C(=O)O` here?
A: inactive

Q: Which Potency does the source give for `COc1cc(CCN)cc(OC)c1OC` here?
A: inactive

Q: Which Potency does the source give for `CC(C)[C@H]1C(=O)N2CCC[C@H]2[C@]2(O)O[C@](NC(=O)[C@@H]3C[C@@H]4c5cccc6[nH]cc(c56)C[C@H]4N(C)C3)(C(C)C)C(=O)N12` here?
A: inactive

Q: Which Potency does the source give for `[N-]=[N+]=CC(=O)OC[C@H](N)C(=O)O` here?
A: inactive

Q: For `O=C(Nc1ccc(Br)cc1)c1cc(Br)cc(Br)c1O`, which Potency is on record?
A: 4.61 µM (active)

Q: Which Potency does the source give for `CC(=O)NC1CCSC1=O` (stereo not given) here?
A: inactive

Q: With `COc1ccc2c3c1O[C@H]1[C@H](O)CC[C@H]4[C@@H](C2)N(C)CC[C@@]341` as the compound, how does the Potency read?
A: inactive

Q: With `CC(C)C[C@H](CN)CC(=O)O` as the compound, how does the Potency read?
A: inactive

Q: With `CN=C1CN(O)C(c2ccccc2)=c2cc(Cl)ccc2=N1` as the compound, how does the Potency read?
A: inactive

Q: Which Potency does the source give for `O=C(N/N=C/c1ccc([N+](=O)[O-])o1)c1cc([N+](=O)[O-])cc([N+](=O)[O-])c1O` here?
A: inactive

Q: With `COc1cc(OC)c(OC)cc1C=O` as the compound, how does the Potency read?
A: inactive

Q: Which Potency does the source give for `COP(=S)(OC)Oc1ccc(SC)c(C)c1` here?
A: inactive

Q: For `COC(=O)[C@@H](N)CCCN/C(N)=N/[N+](=O)[O-]`, which Potency is on record?
A: inactive

Q: With `O=C1CN=C(c2ccccc2)c2cc([N+](=O)[O-])ccc2N1` as the compound, how does the Potency read?
A: inactive

Q: Which Potency does the source give for `Nc1nc(N)nc(NC2CC2)n1` here?
A: inactive

Q: For `CN1CCC(O)(c2ccc(F)cc2)C(C(=O)c2ccc(F)cc2)C1` (stereo not given), which Potency is on record?
A: inactive

Q: For `O=C1Nc2ccc(Cl)cc2C(c2ccccc2)=NC1O` (stereo not given), which Potency is on record?
A: inactive

Q: For `CN1C(=O)NC(=O)C(C)(C2=CCCCC2)C1=O` (stereo not given), which Potency is on record?
A: inactive

Q: Which activity change, negative = cytotoxicity does the source give for `CCCCC/C=C\C/C=C\C/C=C\C/C=C\CCCC(=O)NCC(=O)O` here?
A: 0.883% [at 5.11 µM]

Q: With `Nc1ccn(C[C@@H](CO)OCP(=O)(O)O)c(=O)n1` as the compound, how does the Potency read?
A: inactive

Q: With `COc1ccc2c(c1)C13CCCC[C@@H]1C(C2)N(C)CC3` (stereo not given in full) as the compound, how does the Potency read?
A: inactive

Q: Which Potency does the source give for `CN1C(=O)CC(=O)N(c2ccccc2)c2cc(Cl)ccc21` here?
A: inactive

Q: With `Clc1ccc2c(c1)C(c1ccccc1)=NCc1nncn1-2` as the compound, how does the Potency read?
A: inactive

Q: With `NC1=NC(=O)C(c2ccccc2)O1` (stereo not given) as the compound, how does the Potency read?
A: inactive

Q: Which Potency does the source give for `O=C(O)CCCc1ccc(N(CCCl)CCCl)cc1` here?
A: inactive

Q: For `O=C1Nc2ccc(Cl)cc2C(c2ccccc2Cl)=NC1O` (stereo not given), which Potency is on record?
A: inactive

Q: With `CCCC(C)(COC(N)=O)COC(N)=O` as the compound, how does the Potency read?
A: inactive

Q: For `c1ccc2c(c1)sc1ccccc12`, which Potency is on record?
A: inactive
